A selection: hits, their analogues and other compounds. The true share with any hit is near 6%.
Sfp inh: qHTS Assay for Inhibitors of Bacillus subtilis Sfp phosphopantetheinyl transferase (PPTase); Potency, µM, for the others: largest response in the series, negative = inhibition, most hits filed as inhibitors; AID 1490, 2009; actives 3.5% (n = 310,000); Biochemical Sfp PPTase activity, qHTS;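 also: the enzyme is Sfp with the accession as filed and its product quenches rhodamine fluorescence; 0% = enzyme reaction without inhibitor and -100% = no enzyme wells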
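Compounds were incubated with enzyme (final 15 nM) for 15 min at room temperature before substrate addition started the reaction. Fluorescence at 525 nm excitation, 598 nm emission was recorded immediately and after 30 minutes.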
VDR inhibitor: Inhibitors of the vitamin D receptor (VDR): qHTS | actives 0.93% (n = 400,000) | VDR-SRC2-3 peptide fluorescence polarization, 2 h | Vitamin D3 receptor (Homo sapiens), P11473 | Potency, µM, without a hit: max response, negative = inhibition, hits mostly inhibitors
Target sequence (P11473 whole entry, looked up): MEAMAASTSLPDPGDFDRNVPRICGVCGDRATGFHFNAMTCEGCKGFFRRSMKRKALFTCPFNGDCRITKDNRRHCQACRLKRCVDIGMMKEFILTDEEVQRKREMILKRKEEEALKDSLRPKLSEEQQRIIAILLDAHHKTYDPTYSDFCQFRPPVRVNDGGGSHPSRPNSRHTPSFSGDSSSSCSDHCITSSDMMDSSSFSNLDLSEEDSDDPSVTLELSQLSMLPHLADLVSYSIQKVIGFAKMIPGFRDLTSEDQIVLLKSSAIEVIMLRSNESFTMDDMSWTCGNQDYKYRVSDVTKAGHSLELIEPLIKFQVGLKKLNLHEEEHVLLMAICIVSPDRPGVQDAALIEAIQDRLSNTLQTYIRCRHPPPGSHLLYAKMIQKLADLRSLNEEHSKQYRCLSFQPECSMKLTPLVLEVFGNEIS
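Measured by FP: displacement of SRC2-3 coactivator peptide from VDR by library compounds, following a two-hour ambient incubation.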
Tau fluor cs: Counterscreen qHTS for Inhibitors of Tau Fibril Formation, Fluorescence Polarization; tau K18 P301L Alexa594 fluorescence, heparin fibrillization; Potency, µM (top dose mostly 57.7 µM), for the others: at the top dose activity change, negative = decrease; actives 0.93% (n = 280,000); AID 1463, 2008; also: nearly all actives have a fitted effect of over 55% in size
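Human tau K18 P301L (15 uM unlabeled, 0.24 uM Alexa 594-labeled) in 100 mM sodium acetate pH 7 with 20 uM heparin, 6 hr at 37 C. ThT 30 uM added, 1 hr ambient; Alexa 594 FP and total fluorescence read at 555/632 nm.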
Tau ThT inhib: qHTS for Inhibitors of Tau Fibril Formation, Thioflavin T Binding; actives 2.1% (n = 270,000); Microtubule-associated protein tau (Homo sapiens), P10636; recombinant tau K18 P301L, heparin-induced fibrillization, ThT fluorescence; Potency, µM (series often up to 57.4 µM), without a hit: at the top dose activity, negative = inhibition, hits mostly inhibitors; also: nearly all actives have a fitted effect of over 55% in size
Target sequence (P10636 561-689 P618L limits assumed): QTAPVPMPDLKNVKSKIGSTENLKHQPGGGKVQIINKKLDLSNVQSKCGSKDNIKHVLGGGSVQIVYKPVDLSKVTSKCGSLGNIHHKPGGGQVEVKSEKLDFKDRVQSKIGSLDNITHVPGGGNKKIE
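Using a mix of unlabeled (15 uM) and Alexa 594-labeled (0.24 uM) tau K18 P301L, heparin-triggered fibrillization over 6 hr at 37 C was scored by ThT fluorescence.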
PLK1 PBD inh: qHTS for Inhibitors of PLK1-PDB (polo-like kinase 1 - polo-box domain): Primary Screen | Serine/threonine-protein kinase PLK1 (Homo sapiens), P53350 | Plk1 PBD binding of FITC phosphopeptide, fluorescence polarization | Potency, µM, without a hit: max response, negative = inhibition, hits mostly inhibitors | AID 720504, 2013 | actives 2.8% (n = 360,000); also: series mostly up to about 57 µM; nearly all actives have a fitted effect of over 65% in size
Tau FP inhib: qHTS for Inhibitors of Tau Fibril Formation, Fluorescence Polarization; K18 P301L tau heparin fibrillization, Alexa594 FP, 6 h; Microtubule-associated protein tau (Homo sapiens), P10636; actives 0.39% (n = 280,000); Potency, µM (highest dose often 57.7 µM), without a hit: at the highest dose activity, negative = inhibition, usual class: inhibitors; also: nearly all actives have a fitted effect of over 55% in size
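K18 P301L tau (15 uM unlabeled/0.24 uM Alexa 594-labeled, final) + compound + heparin 20 uM final; 100 mM NaOAc pH 7; 6 hr 37 C; ThT 30 uM final added, 1 hr RT; FP ex 555/em 632 nm.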
An asterisk follows results filed as active; ? = inconclusive; nt = no result given; [ ] = another dose, or the depositor's remark. Calls follow the shape of the dose curve; as a rule, active = well fitted curve in the direction sought with a large enough effect; inconclusive = small, poorly fitted or top-dose-only effect, or another doubt; inactive = no such curve, though single readings can be large; an effect the other way counts as inactive or inconclusive. Unless noted, % is scaled to controls: 0 for no effect and ±100 for the full control effect; potency is read from the fitted curve at half-maximal effect.

SMILES	Sfp inh	VDR inhibitor	Tau fluor cs	Tau ThT inhib	PLK1 PBD inh	Tau FP inhib
O=c1ccc(-c2nc3ccccc3n2C(CCc2ccccc2)c2nc3ccccc3[nH]2)c[nH]1 (stereo not drawn)	nt	nt	nt	nt	2%	nt
CN1C(C(=O)c2ccccc2)=C(NC(=O)c2ccc(F)cc2)c2ccccc2S1(=O)=O	nt	-12%	-24%	-7%	nt	8%
COc1cccc(-c2nc(-c3cccc(C)c3)nc3cc(Cl)ccc23)c1	nt	nt	nt	nt	-2%	nt
CN1OC[C@@H]2CN(Cc3cc(Cl)cc(Cl)c3)[C@H](c3cccc(-c4ccc(C#N)cc4)c3)C[C@@H]21	nt	nt	nt	nt	-10%	nt
Cc1ccc(C(c2c(O)nc3n(c2=O)CCS3)c2c(O)nc3n(c2=O)CCS3)cc1	?	50µM*	6%	-17%	17µM*	1%
COc1cc(OC)cc(C(=O)N2CCN(Cc3ccccc3[N+](=O)[O-])CC2)c1	50µM*	1%	-8%	-15%	?	-3%
Cc1cc(C(=O)N/N=C/c2cc([N+](=O)[O-])ccc2O)c2ccccc2n1	-2%	9%	4%	?	-9%	7%
CC1=NN(c2cccc(F)c2)C(=O)/C1=C/c1ccc(N(C)C)cc1	14%	-4%	nt	nt	-1%	nt
COc1cc(C(=S)N2CCOCC2)cc(OC)c1OC(=O)Cc1ccc(F)cc1	45µM*	?	-11%	-12%	7.5µM*	-12%
O=C1CC(c2nc(-c3cccc(Cl)c3)no2)CN1c1ccc2c(c1)OCCO2 (stereo not drawn)	nt	-1%	-25%	?	nt	1%
CC1=NN(C(N)=S)C(=O)C1N=Nc1ccc(Cl)cc1 (stereo not drawn)	-5%	?	nt	nt	13µM*	nt
CCOC(=O)c1nnc(-c2ccccc2)nc1NCc1ccc(Cl)cc1	50µM*	4%	-17%	?	-2%	5%
CC(=O)OC1CC[C@@]2(C)C(CC[C@@]3(C)C2CC=C2C4CC(C)(C)CC[C@]4(C(=O)O)CC[C@@]23C)C1(C)C (stereo partly drawn)	-1%	3%	-8%	-9%	nt	-5%
COc1ccc2c(=O)c3c(=O)n(Cc4ccccc4)c(C(C)C)nc3oc2c1	nt	-3%	nt	nt	0%	nt
COc1ccc(OC)c(NC(=O)CCN2CC(C)CC(C)C2)c1 (stereo not drawn)	0%	-21%	nt	nt	24µM*	nt
CC1CCCCN1S(=O)(=O)c1ccc(NC(=O)c2cccc(-n3cnnn3)c2)cc1 (stereo not drawn)	9%	9%	18µM*[quencher]	9%	1%	?
O=C(CSc1nnc(-c2ccc(Cl)cc2)n1Cc1ccco1)c1cccs1	22µM*	-25%	-19%	?	-25%	13%
COc1ccccc1CNc1ncnc2onc(-c3ccc(Cl)cc3)c12	nt	-19%	-19%	-13%	nt	-9%
Cc1ccc(S(=O)(=O)CCNC(=O)Cc2ccccc2)cc1	22%	56µM*	0%	4%	9.5µM*	2%
O=C1COc2ccc(C(=O)NC3CC3)cc2N1	18%	-12%	-7%	-5%	-21%	3%
Cn1nccc1C(=O)NCc1ccc2c(c1)CCN2C(=O)c1ccc(F)cc1	nt	7%	1%	2%	nt	-5%
OCC(O)C(O)C(O)C(O)C1NCCS1 (stereo not drawn)	-3%	-32%	-15%	20µM*	-17%	?
O=C(CC1N=C2c3ccccc3N=C(SCc3ccccc3Cl)N2C1=O)NC1CCCCC1 (stereo not drawn)	nt	7%	-2%	-7%	nt	5%
Cc1cc(OCCCn2c(CCNC(=O)C3CCCCC3)nc3ccccc32)ccc1Cl	nt	-2%	-16%	?	nt	-8%
COc1ccc(C(=O)Nc2nc3ccccc3s2)c(OC)c1	3%	?	nt	nt	3.4µM*	nt
SMILES	Sfp inh	VDR inhibitor	Tau fluor cs	Tau ThT inhib	PLK1 PBD inh	Tau FP inhib
CC[C@H](C)[C@H](NC(=O)[C@H](CCC(=O)O)NC(=O)[C@@H](N)CO)C(=O)N[C@@H](CCC(N)=O)C(=O)N[C@@H](CC(C)C)C(=O)N[C@@H](CCSC)C(=O)N[C@@H](Cc1cnc[nH]1)C(=O)N[C@@H](CC(N)=O)C(=O)N[C@@H](CC(C)C)C(=O)NCC(=O)N[C@@H](CCCCN)C(=O)N[C@@H](Cc1cnc[nH]1)C(=O)N[C@@H](CC(C)C)C(=O)N[C@@H](C)C(=O)N[C@@H](CO)C(=O)N[C@H](C(=O)N[C@@H](CCC(=O)O)C(=O)N[C@@H](CCCNC(=N)N)C(=O)N[C@@H](CCSC)C(=O)N[C@@H](CCC(N)=O)C(=O)N[C@@H](Cc1c[nH]c2ccccc12)C(=O)N[C@@H](CC(C)C)C(=O)N[C@@H](CCCNC(=N)N)C(=O)N[C@@H](CCCCN)C(=O)N[C@@H](CCCCN)C(=O)N[C@@H](CC(C)C)C(=O)N[C@@H](CCC(N)=O)C(=O)N[C@@H](CC(=O)O)C(=O)N[C@H](C(=O)N[C@@H](Cc1cnc[nH]1)C(=O)N[C@@H](CC(N)=O)C(=O)N[C@@H](Cc1ccccc1)C(=O)O)C(C)C)C(C)C	3%	7%	nt	nt	nt	nt
CC(C(=O)Nc1ccccc1-c1ccccc1)N1CCN(Cc2ccccc2)CC1 (stereo not drawn)	5%	?	9%	-5%	17µM*	4%
Cc1ccc(C2NC(=O)c3c(sc(C)c3C)N2)c(O)c1 (stereo not drawn)	50µM*	9%	?	?	?	-13%
O=C(N/N=C/c1ccccn1)c1ccc([N+](=O)[O-])cc1	-10%	3%	-12%	?	-8%	-8%
CCCC(=O)N1CCC1(C)C(=O)Nc1ccc2c(c1)OCCO2 (stereo not drawn)	nt	nt	nt	nt	-3%	nt
COc1ccccc1N1CC(C(=O)OC(C)C(=O)Nc2ccc(F)cc2)CC1=O (stereo not drawn)	nt	nt	nt	nt	-7%	nt
Cc1cc(O)ccc1Nc1nc(-c2sc(N)nc2C)cs1	-3%	-15%	?	13µM*	?	?
C=CCCC(=O)Nc1nc(C)c(-c2csc(Nc3cc(OC)ccc3OC)n2)s1	1%	-16%	14µM*[quencher]	14µM*	-17%	13%
CCCN(C(=O)C1CCN(S(=O)(=O)c2c(C)noc2/C=C/c2ccc(C)cc2)CC1)c1ccccc1F	nt	-8%	-5%	-2%	nt	-4%
COc1cccc(/C=N/n2c(C3CCCCC3)n[nH]c2=S)c1	-20%	9%	nt	nt	21µM*	nt
Cc1ccc(NC(=O)CCc2c(C)nc3c(-c4ccc(F)cc4)c(C)nn3c2C)cc1F	nt	-26%	-14%	10%	nt	-9%
CC1=NN(c2ccccc2)C(=O)/C1=C\c1ccc(Br)s1	-5%	-25%	?	13µM*	4.7µM*	-1%
CCOc1ccccc1OCCCn1c(-c2ccc(Cl)cc2)nc2ccccc2c1=O	nt	-8%	-12%	-7%	nt	?
Nn1c(SCC(=O)Nc2cccnc2Cl)nnc1-c1ccccc1	nt	79µM*	nt	nt	4.7µM*	nt

Assay outcomes: PubChem BioAssay, National Center for Advancing Translational Sciences (NCATS)
